Assay results: PubChem BioAssay (Tox21)
Inconclusive results are not listed. Entries that show only a call come without a potency. Calls of active or inactive are those of the source. The call rests on the fitted dose curve; in most records, active means well fitted activation curve with a large enough effect in the signal ratio in the repeat runs (not every such curve was filed as active); inconclusive means weak or mixed curves, or effect the other way; inactive means no such curve, though single readings can be large or run the other way; the % refers to the signal ratio.
Potency means the concentration at half of the fitted maximal effect.

What follows are compounds tested against Glucocorticoid receptor (Homo sapiens) (UniProt P04150) (assay: qHTS assay to identify small molecule agonists of the glucocorticoid receptor (GR) signaling pathway (AID 720691)). Conditions: GR-bla HeLa, beta-lactamase reporter ratio, 18 h; series mostly up to 62.4 µM.
Glucocorticoid receptor (Homo sapiens), sequence (P04150 whole entry, looked up): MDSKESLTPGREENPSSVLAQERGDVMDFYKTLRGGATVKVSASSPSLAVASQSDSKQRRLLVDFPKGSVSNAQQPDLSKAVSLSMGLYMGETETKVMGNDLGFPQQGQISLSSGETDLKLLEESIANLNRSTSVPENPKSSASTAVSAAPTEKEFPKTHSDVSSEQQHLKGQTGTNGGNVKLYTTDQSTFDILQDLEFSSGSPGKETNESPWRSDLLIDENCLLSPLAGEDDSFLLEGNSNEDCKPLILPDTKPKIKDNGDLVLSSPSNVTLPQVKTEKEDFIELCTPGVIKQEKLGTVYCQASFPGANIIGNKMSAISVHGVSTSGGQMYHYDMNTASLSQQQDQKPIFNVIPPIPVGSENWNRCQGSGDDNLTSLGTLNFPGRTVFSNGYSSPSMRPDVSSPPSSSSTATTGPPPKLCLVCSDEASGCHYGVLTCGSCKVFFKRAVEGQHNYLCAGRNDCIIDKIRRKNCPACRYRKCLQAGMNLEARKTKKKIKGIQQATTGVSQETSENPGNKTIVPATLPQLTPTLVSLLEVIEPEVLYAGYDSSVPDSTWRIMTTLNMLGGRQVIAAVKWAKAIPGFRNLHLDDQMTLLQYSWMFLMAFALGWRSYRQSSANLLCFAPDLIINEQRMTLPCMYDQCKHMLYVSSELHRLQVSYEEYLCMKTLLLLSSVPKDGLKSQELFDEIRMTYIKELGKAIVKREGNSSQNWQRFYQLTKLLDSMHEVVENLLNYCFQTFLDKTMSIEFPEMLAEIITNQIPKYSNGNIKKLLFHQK
Description: U.S. Tox21 Program National Center for Advancing Translational Sciences [NCATS] NIH Chemical Genomics Center [NCGC] U.S. Environmental Protection Agency [EPA] National Institutes of Environmental Health Sciences [NIEHS] National Toxicology Program [NTP] U.S. Food and Drug Administration [FDA] Tox21 Assay Overview: The Glucocorticoid receptor (GR) is one of the members of the nuclear receptor family of ligand-dependent transcription factors. GR plays a critical role in carbohydrate, protein and lipid metabolisms and programmed cell death. CellSensor GR-bla HeLa cell line (Invitrogen) contains a beta-lactamase reporter gene under the control of the glucocorticoid response element stably integrated into HeLa cells, a cervical cancer cell line that expresses glucocorticoid receptor. The activation of the reporter gene under culture conditions can be detected by fluorescence intensity. This cell line has been used to screen the Tox21 10K compound library and to identify the compounds that activate the GR signaling.
Tox21 Assay Protocol Summary: The GR-bla HeLa cells were dispensed at 1500 cells/6 ul/well in 1536-well black wall/clear bottom plates using a Multidrop Combi (ThermoFisher Scientific, Waltham, MA) dispenser. After the assay plates were incubated at a 37 C/5% CO2 incubator for 4 hours, 23 nL of compounds dissolved in DMSO, positive controls or DMSO only was transferred to the assay plate by a pintool station (Kalypsys, San Diego, CA). The plates were incubated at 37 C for 18 hours. After 1 uL of LiveBLAzerTM B/G FRET substrate was added using a Flying Reagent Dispenser (Aurora Discovery, San Diego, CA), the plates were incubated at room temperature for 2 hours, and fluorescence intensity was measured by an Envision plate reader (PerkinElmer, Shelton, CT).
For `CC1CCc2cc(F)cc3c(=O)c(C(=O)O)cn1c23` (stereo not given), the Potency was “inactive”. `CCCCCOC(=O)COc1cc(N2C(=O)C3=C(CCCC3)C2=O)c(F)cc1Cl` was tested, and the Potency was “inactive”. `COC(=O)CSc1cc(N=c2sc(=O)n3n2CCCC3)c(F)cc1Cl` was tested, and the Potency was “inactive”. In the case of `CC(C)c1cccc(C(C)C)c1NC(=O)NS(=O)(=O)c1cc(C(C)(C)O)co1`, the Potency was “inactive”. With `NC(=S)N/N=C/c1cccnc1` the Potency was “inactive”. In the case of `C=C(C)C(=O)OCCOc1ccccc1`, the Potency was “inactive”. `O=C(C(=O)c1ccc(Br)cc1)c1ccc(Br)cc1` was tested, and the Potency was “inactive”. In the case of `CC(=O)N(O)CCCCCNC(=O)CCC(=O)N(O)CCCCCNC(=O)CCC(=O)N(O)CCCCCN`, the Potency was “inactive”. In the case of `CCCC(C)C`, the Potency was “inactive”. With `S=C(S)NCCNC(=S)S` the Potency was “inactive”. `Oc1ccc(Cc2ccccc2)cc1` was tested, and the Potency was “inactive”. `Cc1cc(NC(=O)C(=O)O)cc(C)c1Oc1ccc(O)c2c1CCC2` was tested, and the Potency was “inactive”. `CCCCCCc1ccc(N)cc1` was tested, and the Potency was “inactive”. With `CN(C)CC/C=C1\c2ccccc2COc2ccccc21` the Potency was “inactive”. `C1CCC2OC2C1` (stereo not given) was tested, and the Potency was “inactive”. In the case of `CN(C)C/C=C(/c1ccc(Br)cc1)c1cccnc1`, the Potency was “inactive”. `CCCCc1cc2ccccc2c(OCCN(C)C)n1` was tested, and the Potency was 1.02 µM (active). For `CC(C)c1ccc2c(C(C)C)cc(C(C)C)c(S(=O)(=O)O)c2c1`, the Potency was “inactive”. `CC(Cc1cccc(C(F)(F)F)c1)NCCOC(=O)c1ccccc1` (stereo not given) was tested, and the Potency was “inactive”. For `CCN(CC)CCOC(=O)C1(c2ccccc2)CCCC1`, the Potency was “inactive”. In the case of `Cn1sccc1=O`, the Potency was “inactive”. `CCCCOC(=O)/C=C\C(=O)OCCCC` was tested, and the Potency was “inactive”. `CCCCCCCCCC=O` was tested, and the Potency was “inactive”. In the case of `NC1CCN(c2nc3c(cc2F)c(=O)c(C(=O)O)cn3-c2ccc(F)cc2F)C1` (stereo not given), the Potency was “inactive”. With `O=C(O)[C@@H]1[C@H]2C[C@H]3c4[nH]c5ccccc5c4CCN3C[C@@H]2CC[C@@H]1O` the Potency was “inactive”. With `Cc1ccc(C(C)c2ccc(C)c(C)c2)cc1C` the Potency was “inactive”. `N#CCc1cccc(C(F)(F)F)c1` was tested, and the Potency was “inactive”. For `CC(=O)/C(C)=C/C1C(C)=CCCC1(C)C` (stereo not given), the Potency was “inactive”. In the case of `CCCCC(CC)COCCCN` (stereo not given), the Potency was “inactive”. In the case of `CC(C)(C)c1cc(CO)cc(C(C)(C)C)c1O`, the Potency was “inactive”. With `CCCCCCCCCCCCCCCC(=O)OC/C=C(C)/C=C/C=C(C)/C=C/C1=C(C)CCCC1(C)C` the Potency was “inactive”. With `N#Cc1cc2ccccc2c2ccccc12` the Potency was “inactive”. `CNCC[C@@H](Oc1ccccc1C)c1ccccc1` was tested, and the Potency was “inactive”. For `O=[N+]([O-])c1cc[n+]([O-])cc1`, the Potency was “inactive”. For `Cc1cccc(Oc2ccccc2)c1`, the Potency was “inactive”. For `Cc1ccccn1`, the Potency was “inactive”. For `O=C(CC(=O)c1ccccc1)c1ccccc1`, the Potency was “inactive”. For `CC[C@H](C)[C@@H](C(=O)O)n1sc2ccccc2c1=O`, the Potency was “inactive”. With `c1ccc(CNCc2ccccc2)cc1` the Potency was “inactive”. For `c1ccc(OCc2ccc(CCCN3CCOCC3)cc2)cc1`, the Potency was “inactive”.
